Assay results from PubChem BioAssay AID629 (Emory University Molecular Libraries Screening Center, 2007).
About 1,400 (1.6%) of roughly 86,000 compounds were called active. The full list was thinned out, with actives kept by preference. Values without a mark were called inactive. Cut-off read from the data, not from the text of the source: active = inhibition above about 50%; inactive = the rest.

Molecular target: Estrogen receptor (Homo sapiens) (UniProt P03372)
Assay: blockers of SRC-1 peptide recruitment to ERα – biochemical, TR-FRET, ERα LBD, estradiol-bound, primary screen (AID 629);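 note: 0% = receptor plus peptide control and 100% = peptide only without receptor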
Details: TR-FRET ER-alpha LBD / SRC-1 peptide, at 25.6 µM, hits give high values

Chain of Estrogen receptor (Homo sapiens) (P03372 whole entry, looked up, the tested form may be a part): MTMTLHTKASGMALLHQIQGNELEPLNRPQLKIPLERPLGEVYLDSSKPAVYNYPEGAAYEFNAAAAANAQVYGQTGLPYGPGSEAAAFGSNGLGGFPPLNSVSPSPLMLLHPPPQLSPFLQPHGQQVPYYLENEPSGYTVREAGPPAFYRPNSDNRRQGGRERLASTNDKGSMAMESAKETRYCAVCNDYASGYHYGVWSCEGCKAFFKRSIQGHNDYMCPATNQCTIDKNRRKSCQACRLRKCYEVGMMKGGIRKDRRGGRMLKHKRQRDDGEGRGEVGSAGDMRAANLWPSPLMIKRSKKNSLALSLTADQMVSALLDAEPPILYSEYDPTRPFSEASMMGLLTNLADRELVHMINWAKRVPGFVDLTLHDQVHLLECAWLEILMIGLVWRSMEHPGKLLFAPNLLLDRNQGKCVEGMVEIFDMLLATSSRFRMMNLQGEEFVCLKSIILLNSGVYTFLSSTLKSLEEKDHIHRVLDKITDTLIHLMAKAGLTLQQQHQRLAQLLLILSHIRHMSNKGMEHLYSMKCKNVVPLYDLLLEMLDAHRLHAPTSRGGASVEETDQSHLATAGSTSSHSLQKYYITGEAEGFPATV

SMILES | inhibition
O=C(CN1CCCCCC1)N1c2ccccc2Sc2ccc(C(F)(F)F)cc21 | -9.51%
COc1ccccc1NC(=O)CN1CCN(S(=O)(=O)c2ccc(Br)cc2)CC1 | 39.3%
COc1nc(NC2CCCCC2)nc(N2CCCCCC2)n1 | 6.7%
CCS(=O)(=O)c1ccc2oc(SCC(=O)N3c4ccccc4CC3C)nc2c1 (centres undefined) | 14%
COCCCn1c2nc3ccccc3nc2c2c(=O)n(Cc3ccc(Cl)cc3)c(C)nc21 | 22.2%
COC(=O)c1cc2nc(-c3ccccc3)cc(C(F)(F)F)n2n1 | -12%
O=C(CCN1c2ccccc2Sc2ccccc21)Nc1ccccc1 | -1.92%
CC(C)(C)c1cc(=O)n2c(nc3ccccc32)[nH]1 | 11.3%
O=C(COC(=O)c1ccc(S(=O)(=O)N2CCc3ccccc3C2)cc1)NC(=O)NCc1ccco1 | 10.1%
Cc1nc(C)c(C(=O)Nc2cccc(C)c2C)o1 | 23.7%
CCCC(C)n1[nH]c(=O)c2c(C)cc(C)nc21 (centres undefined) | -5.08%
Cc1cc(C)nc(N2CCN(c3ncnc4c3oc3ccccc34)CC2)n1 | 16.1%
Oc1c(C(c2ccccn2)N2CCOCC2)ccc2cccnc12 (centres undefined) | 70% [fluorescence artefact?] (active)
CS(=O)(=O)N(CC(=O)N1CCN(Cc2ccc3c(c2)OCO3)CC1)c1ccc2c(c1)OCO2 | 2.04%
Cc1nc(C)c(C(=O)Nc2ccc(C)c(F)c2)o1 | 13.3%
Cc1ccc(Nc2nnc(SCc3ccccc3)s2)cc1 | -0.81%
Clc1ccc(COn2c(-c3ccc(Cl)cc3Cl)nc3ncccc32)cc1 | 27.7%
O=C(Nc1ccc(Oc2ccccc2)cc1)c1ccco1 | 0.33%
Cc1ccnc(N2C(=O)c3ccccc3C2Nc2ccc3c(c2)OCCO3)c1 (centres undefined) | 1.59%
Cc1cccn2c(=O)c(/C=C(\C#N)S(=O)(=O)c3ccc(Cl)cc3)c(N3CCC(C(N)=O)CC3)nc12 | -0.02%
COc1ccc(CC(=O)Nc2ccc(-c3nnc(-c4ccccc4)o3)cc2)cc1 | 40.1%
CCCc1noc2c1/C(=N\O)CCC2 | -11.6%
Cn1c2ccccc2c2c(C(=O)N3CCN(c4ccc(F)cc4)CC3)cn(C3CCCC3)c(=O)c21 | 8.84%
O=S(=O)(Cc1cc(Sc2ccccc2)nc(-c2ccccc2)n1)c1ccccc1 | -0.05%
COC(=O)c1c(NC(=O)CSc2nncs2)sc2c1CCCCC2 | -1.55%
Cc1ccc2c(c1)sc1ncc(NC(=O)c3ccccc3)c(=O)n12 | 53.5% [fluorescence artefact?] (active)
CC(C)CCNC(=O)CC1C(=O)N(Cc2ccccc2)C(C)c2nc3ccccc3n21 (centres undefined) | -8.13%

SMILES | inhibition
O=C(NCc1ccco1)c1cccn2c(=O)c3cc(Br)ccc3nc12 | 56.4% [fluorescence artefact?] (active)
Cc1cc(C)c2c(n1)nn1c(-n3ccnc3)cc(C)nc21 | 4.13%
CCOc1ccccc1C(=O)NCc1ccco1 | 10.6%
CCCc1nc(NCc2ccc3c(c2)OCO3)c2nnn(Cc3ccccc3Cl)c2n1 | 0.25%
COCCNS(=O)(=O)c1cc(Br)ccc1OC | 3.01%
Cc1cccc(N(C(=O)c2ccc(CN3CCOCC3)o2)C(C(=O)NC2CCCCC2)c2ccc(F)cc2)c1 (centres undefined) | 2.65%
CC1CCCCC1NC(=O)C1CCCN1S(=O)(=O)c1cccc2nsnc12 (centres undefined) | 11.2%
CCCCNC(=O)C1(c2ccc(OC)cc2)CCOCC1 | 25.4%
CC(=O)C1=C(C)NC(=O)NC1c1cc(Br)ccc1OCC#N (centres undefined) | -10.9%
COc1ccc(S(=O)(=O)N/N=C\c2ccc(OC)c(COc3ccc(C)cc3[N+](=O)[O-])c2)cc1 | 17.7%
O=C(c1cccc(F)c1)N1CCC(O)(c2cccnc2)CC1 | 1.95%
COc1ccc(Cc2nnc(NC(=O)Cc3cccs3)s2)cc1 | 97.3% [fluorescence artefact?] (active)
CCCCOc1ccc(C(=O)NCc2ccncc2)cc1 | 1.95%
O=C(Nc1nc(-c2ccc3c(c2)OCO3)cs1)c1ccncc1 | 58% [fluorescence artefact?] (active)
Fc1ccc(-c2ccc(-c3nn4c(-c5ccco5)nnc4s3)o2)cc1 | 69.7% [fluorescence artefact?] (active)
CC(=O)C1=C(C)NC(C)=C(C(C)=O)C1c1cn(-c2ccccc2)nc1-c1cccs1 | -18.1%
CS(=O)(=O)c1ccc2c(c1)SC1=NC(=O)/C(=C/c3ccco3)C(=N)N12 | 82.8% [fluorescence artefact?] (active)
Cc1nc2c(c(=O)n1Cc1ccco1)c1nc3ccccc3nc1n2Cc1ccccc1 | 79.5% (active)
O=C(Cc1ccccc1)n1nc(-c2ccccc2)nc1NCc1ccco1 | -2.71%
Cc1ccc(/C=N/NC(=O)C2=NNC(c3ccccc3)(c3ccccc3)C2)c(O)c1 | 21.9%
CSc1ccc(S(=O)(=O)NC2CCCCC2)cc1 | 6.27%
O=C(NCc1ccccc1)[C@@H]1CSC2c3ccccc3C(=O)N21 (some centres undefined) | 6.25%
COc1cccc(-c2nn(C)c3sc(C(=O)N4CCN(c5ccccc5)CC4)cc23)c1 | 6.81%
Cc1ccccc1NC(=O)c1ccccc1 | -4.17%
CCn1c(=O)c(=O)n(CC)c2cc(S(=O)(=O)N3CCc4ccccc43)ccc21 | -5.41%
N#Cc1c(NC(=O)CSc2nc3ccccc3c(=O)n2Cc2ccco2)sc2c1CCCC2 | 61.9% [fluorescence artefact?] (active)
COc1ccc(CN2CCn3ncc(C(=O)Nc4ccc(Cl)cc4Cl)c3C2=O)cc1 | 54.9% [fluorescence artefact?] (active)
